Tau FP inhib = inhibitors of human tau fibril formation; K18 P301L tau heparin fibrillization, Alexa594 FP, 6 h; AID 1468; hit rate 0.39% among 280,000; P10636; Potency, µM (top dose mostly 57.7 µM), usual class: inhibitors; note: nearly all actives have a fitted effect of over 55% in size
Target sequence (P10636 561-689 P618L limits assumed): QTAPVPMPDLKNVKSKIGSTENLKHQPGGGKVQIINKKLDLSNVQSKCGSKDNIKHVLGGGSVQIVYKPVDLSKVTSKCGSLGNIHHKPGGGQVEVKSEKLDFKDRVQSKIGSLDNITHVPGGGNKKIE
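Human tau K18 […] P301L fragment, 15 uM unlabeled plus 0.24 uM Alexa 594-labeled tau (final), with compound and 20 uM heparin in 100 mM sodium acetate pH 7; 6 hr at 37 C, then Alexa 594 FP read.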
Tau fibril ThT = inhibitors of human tau fibril formation, thioflavin T binding | P10636 | recombinant tau K18 P301L, heparin-induced fibrillization, ThT fluorescence | Potency, µM (highest dose often 57.4 µM), hits mostly inhibitors | hit rate 2.1% among 270,000 | AID 1460; note: nearly all actives have a fitted effect of over 55% in size
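ThT emission at 510 nm, taken 1 hr after adding 30 uM dye, quantifies aggregates formed when 20 uM heparin acts on human tau K18 P301L for 6 hr at 37 C.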
Tau fluor counter = counter-screen for tau fibril formation inhibitors. tau K18 P301L (four-repeat tau fragment) Alexa594 fluorescence, heparin fibrillization. Potency, µM (top dose mostly 57.7 µM). hit rate 0.93% among 280,000; note: nearly all actives have a fitted effect of over 55% in size
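Human K18 P301L tau (15 uM unlabeled plus 0.24 uM Alexa 594-labeled, final) in 100 mM sodium acetate pH 7 was mixed with compound and 20 uM heparin and incubated 6 hr at 37 C.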
Sfp PPTase inh = blocks B. subtilis Sfp PPTase activity. Q9F4F7. Biochemical Sfp PPTase activity, qHTS. Potency, µM, actives largely listed as inhibitors. hit rate 3.5% among 310,000. AID 1490;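 note: the enzyme is Sfp with the accession as filed and its product quenches rhodamine fluorescence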
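Fluorescence-quenching assay with 15 nM Sfp, 5 uM rhodamine-CoA and 12.5 uM BHQ-2-labelled ybbR peptide in pH 7.6 Hepes/MgCl2 buffer. Enzyme was pre-incubated with compound for 15 min at room temperature. Rate was taken from the 30-min fluorescence change (525/598 nm).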
FBPA coupling cs = inhibits coupling enzyme system, counter-screen for aldolase hits; hit rate 0.67% among 290,000; coupling enzyme system counterscreen, AmpLite Red fluorescence; activity change, negative = inhibition, % at 58.2 µM, hits read low; AID 2472; in the data active = activity change below about -30%
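Compounds tested against the coupling enzymes alone at 57.5 uM final; readout was AmpLite Red fluorescence (525/598 nm) after 20 min at RT.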
Of the large screens only hits and unclear results are named; the others gave an inactive call; [ ] = another dose, or the depositor's remark. Shown are actives, neighbours in structure and some others; about 5.2% of the full set was active somewhere. Unless noted, calls come from the whole dose curve; as a rule, active = well fitted curve in the direction sought with a large enough effect; inconclusive = small, poorly fitted or top-dose-only effect, or another doubt; inactive = no such curve, though single readings can be large; an effect the other way counts as inactive or inconclusive.

O=C(CSc1nc2c([nH]c3ccccc32)c(=O)n1-c1ccc(Cl)cc1)NC1CCCCC1	none (no result: Sfp PPTase inh, FBPA coupling cs)
CC1CN(CCCCOc2ccc3ccccc3c2)CC(C)O1 (stereo unspecified)	none
C=C/C1=C/Cc2ccccc2C(C[N+](=O)[O-])C(C(=O)OC)(C(=O)OC)C1 (stereo unspecified)	Sfp PPTase inh inconclusive
Cc1cccc(N(C)C(=O)CN(C)S(=O)(=O)c2ccc3[nH]c4c(c3c2)CCCC4)c1	Tau fluor counter inconclusive (no result: Sfp PPTase inh, FBPA coupling cs)
CCCCN(C(=O)CSc1nnc(-c2ccco2)o1)c1c(N)n(Cc2ccccc2)c(=O)[nH]c1=O	Sfp PPTase inh inconclusive
COc1ccc(/C=C2/C(=O)N(c3cccc(F)c3)N=C2C)c(OC)c1	none (no result: Tau FP inhib, Tau fibril ThT, Tau fluor counter)
O=C(/C=C/c1cccs1)NC(=S)NNC(=O)c1ccccc1O	Tau fibril ThT 14.1µM, Tau fluor counter inconclusive
O=C(COC(=O)c1c2c(nc3ccccc13)/C(=C/c1ccco1)CC2)NC1CCCC1	Tau fibril ThT inconclusive, Tau fluor counter inconclusive, Sfp PPTase inh 50µM
O=C(O)CCSCC(=O)c1ccc2c(c1)OCCO2	Tau fibril ThT inconclusive, Sfp PPTase inh 45µM
CC(=O)Nc1ccc(-c2csc(NC(=O)C3CC(=O)N(c4ccc5c(c4)OCCO5)C3)n2)cc1 (stereo unspecified)	Tau fibril ThT inconclusive, Tau fluor counter inconclusive, FBPA coupling cs -35
CC1(C)CC(=O)C(=Cc2cn(CCC#N)nc2-c2ccc(Cl)cc2)C(=O)C1	Tau fibril ThT inconclusive, Sfp PPTase inh 79.4µM
CN(Cc1nccn1C)C(=O)c1cc(COc2cccc(C(F)(F)F)c2)on1	none (no result: Tau FP inhib, Tau fibril ThT, Tau fluor counter, FBPA coupling cs)
CCC(C)(C)n1nnnc1C(c1cc2cc(C)cc(C)c2[nH]c1=O)N1CCCC1 (stereo unspecified)	Tau fibril ThT inconclusive, Sfp PPTase inh 25µM
c1ccc2oc(-c3csc(N4CCOCC4)n3)cc2c1	Tau fibril ThT inconclusive, Sfp PPTase inh 56µM
CCOc1ccc(C2C(C#N)=C(N)SC(N)=C2C#N)cc1OC	Tau fibril ThT inconclusive, Sfp PPTase inh 50µM, FBPA coupling cs -39
COC(=O)CCC(=O)OC1(C)C(=O)C=C2C=C(C3CC3)N(c3ccc(CO)cc3)C=C2C1=O (stereo unspecified)	none
O=C(/C=C/c1ccco1)Nc1nc(-c2ccccc2)cs1	none
Cc1cccc(C(=O)NCCc2nc3ccccc3n2CCC(C)C)c1	none (no result: Sfp PPTase inh, FBPA coupling cs)
CCOc1ccc(NC(=S)Nc2ccc(Br)cc2Cl)cc1	Tau fibril ThT inconclusive, Sfp PPTase inh 40µM
O=C(Nc1ccc(N2CCOCC2)c(Cl)c1)c1ccc(Br)o1	Tau FP inhib inconclusive, Tau fibril ThT inconclusive, Tau fluor counter inconclusive, FBPA coupling cs -32
COc1ccc2[nH]c(=O)c(CN(Cc3nnnn3Cc3ccccc3)CC3CCCO3)cc2c1 (stereo unspecified)	Sfp PPTase inh 89.1µM
CCCCNc1nc(C)nc2c1nc(-c1ccccc1)n2CCN1CCCC1	none
Cc1cc(=O)c2c(O)c3c(O)cc(O)c4c5c(O)cc(O)c6c(O)c7c(=O)cc(C)c8c1c2c(c34)c(c65)c78	Tau FP inhib inconclusive, Tau fibril ThT 14µM, Tau fluor counter 4.5µM[quencher], Sfp PPTase inh 50µM
Cc1ccc(C2Nc3ccccc3-c3nc4ccccc4n32)o1 (stereo unspecified)	Tau FP inhib inconclusive, Tau fibril ThT inconclusive, Tau fluor counter 32µM[quencher]
N#CCCn1cc(/C=N/O)c(-c2ccc(F)cc2)n1	none
COc1ccc(N=C2C(=Nc3ccc(OC)cc3)N(c3ccccc3)C(=S)N2C(=O)c2ccc(Cl)cc2)cc1	Tau fibril ThT inconclusive, Sfp PPTase inh 50.1µM
Cc1ccc(C)c(S(=O)(=O)N2CCN(CC(=O)N3CCc4ccccc4C3)CC2)c1	Sfp PPTase inh 56µM
CC(=O)N1CC[n+]2c(-c3ccc(Cl)cc3Cl)csc21	Tau FP inhib inconclusive, Tau fibril ThT inconclusive, Sfp PPTase inh 32µM
COc1ccccc1N1CCN(C(=O)c2ccc(Nc3nc4ccccc4n4nnnc34)cc2)CC1	Tau fluor counter inconclusive (no result: Sfp PPTase inh, FBPA coupling cs)
Cc1cc(C(=O)N/N=C/c2cc([N+](=O)[O-])ccc2O)c2ccccc2n1	Tau fibril ThT inconclusive
COC(=O)c1c(C)c2c(C)cc3ccccn3c-2c1C(=O)OC	Tau fibril ThT 13µM, Tau fluor counter inconclusive
S=c1[nH]c2ccccc2n1Cc1ccccc1	Sfp PPTase inh 14µM (no result: Tau FP inhib, Tau fibril ThT, Tau fluor counter)
C/C(CCN1CCCc2nc(C)c(C)cc21)=N\O[C@@H](C)CN1CCCc2nc(C)c(C)cc21	Tau FP inhib inconclusive, Tau fibril ThT inconclusive, Tau fluor counter inconclusive
Cc1ccc(CNC(=O)C2c3ccccc3C(=O)N3CCc4ccccc4C23)o1 (stereo unspecified)	Tau FP inhib inconclusive, Tau fibril ThT inconclusive, Sfp PPTase inh 14.1µM
COc1ccccc1OCCN1C(=O)S/C(=C\c2ccco2)C1=O	Tau fibril ThT inconclusive

High-throughput results deposited in PubChem BioAssay by National Center for Advancing Translational Sciences (NCATS).
